Test results from article PMC7862700, “An all-to-all approach to the identification of sequence-specific readers for epigenetic DNA modifications on cytosine”.

Key:
Assay in all cases: DAPPL (digital affinity profiling via proximity ligation, sequencing); 10 mM Tris-HCl pH 7.5, 50 mM NaCl, 1 mM DTT, 4% glycerol, room temperature, 30 min; GST-TFs on glutathione beads, 16-mer random dsDNA library, 0.1% formaldehyde crosslink after washing; high values mean tight binding
Conditions in all cases: protein: recombinant; tags: N-terminal GST; dsDNA, one strand shown
[1] = target: T1, FEV (Homo sapiens, UniProt Q99581 1-238)
T1 sequence: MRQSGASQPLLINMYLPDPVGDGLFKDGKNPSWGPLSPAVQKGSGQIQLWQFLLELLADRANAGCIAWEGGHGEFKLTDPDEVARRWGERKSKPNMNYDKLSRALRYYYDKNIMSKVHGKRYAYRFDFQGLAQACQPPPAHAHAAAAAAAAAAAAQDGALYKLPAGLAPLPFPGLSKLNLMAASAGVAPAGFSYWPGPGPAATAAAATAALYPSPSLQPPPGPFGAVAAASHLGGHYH
How it was run: (§1)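 Binding signal is given per hexamer as its read frequency for a factor divided by its frequency in the tag-only sample. GST-fused human transcription factors were expressed in yeast, captured on glutathione beads, barcoded with DNA and pooled with that sample, then incubated with 200 nmole of a 16-mer random double-stranded DNA library in Tris/NaCl/DTT/glycerol buffer for 30 min at room temperature. The pools were then washed, crosslinked, proximity-ligated, amplified by PCR and sequenced on an Illumina NextSeq500.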

[2] = target: ETV5 (Homo sapiens, UniProt P41161 1-510)
Chain of ETV5 (P41161 whole entry): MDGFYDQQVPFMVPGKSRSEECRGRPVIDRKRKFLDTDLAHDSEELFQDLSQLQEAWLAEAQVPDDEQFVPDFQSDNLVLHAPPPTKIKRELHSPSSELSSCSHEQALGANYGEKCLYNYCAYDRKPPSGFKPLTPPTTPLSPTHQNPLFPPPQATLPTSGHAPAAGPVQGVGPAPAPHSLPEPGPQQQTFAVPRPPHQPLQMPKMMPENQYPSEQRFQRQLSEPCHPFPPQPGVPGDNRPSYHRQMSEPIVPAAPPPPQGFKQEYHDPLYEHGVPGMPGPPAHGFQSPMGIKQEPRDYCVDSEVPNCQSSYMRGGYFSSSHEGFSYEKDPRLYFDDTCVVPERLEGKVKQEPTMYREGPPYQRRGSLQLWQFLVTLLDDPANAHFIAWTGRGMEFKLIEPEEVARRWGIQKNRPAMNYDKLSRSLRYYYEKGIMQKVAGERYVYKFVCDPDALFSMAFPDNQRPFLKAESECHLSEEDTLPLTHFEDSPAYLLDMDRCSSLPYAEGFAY
How it was run: as §1

[3] = target: T2, SPIC (Homo sapiens, UniProt Q8N5J4 1-248)
T2 sequence: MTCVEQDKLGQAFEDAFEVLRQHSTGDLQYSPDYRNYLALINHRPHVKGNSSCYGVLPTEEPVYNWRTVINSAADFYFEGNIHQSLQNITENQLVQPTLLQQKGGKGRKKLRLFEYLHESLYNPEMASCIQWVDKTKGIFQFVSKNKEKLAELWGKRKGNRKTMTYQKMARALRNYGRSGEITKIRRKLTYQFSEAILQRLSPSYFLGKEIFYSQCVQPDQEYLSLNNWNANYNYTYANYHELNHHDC
How it was run: as §1

[4] = target: ELF4 (Homo sapiens, UniProt Q99607 1-663)
Chain of ELF4 (Q99607 whole entry): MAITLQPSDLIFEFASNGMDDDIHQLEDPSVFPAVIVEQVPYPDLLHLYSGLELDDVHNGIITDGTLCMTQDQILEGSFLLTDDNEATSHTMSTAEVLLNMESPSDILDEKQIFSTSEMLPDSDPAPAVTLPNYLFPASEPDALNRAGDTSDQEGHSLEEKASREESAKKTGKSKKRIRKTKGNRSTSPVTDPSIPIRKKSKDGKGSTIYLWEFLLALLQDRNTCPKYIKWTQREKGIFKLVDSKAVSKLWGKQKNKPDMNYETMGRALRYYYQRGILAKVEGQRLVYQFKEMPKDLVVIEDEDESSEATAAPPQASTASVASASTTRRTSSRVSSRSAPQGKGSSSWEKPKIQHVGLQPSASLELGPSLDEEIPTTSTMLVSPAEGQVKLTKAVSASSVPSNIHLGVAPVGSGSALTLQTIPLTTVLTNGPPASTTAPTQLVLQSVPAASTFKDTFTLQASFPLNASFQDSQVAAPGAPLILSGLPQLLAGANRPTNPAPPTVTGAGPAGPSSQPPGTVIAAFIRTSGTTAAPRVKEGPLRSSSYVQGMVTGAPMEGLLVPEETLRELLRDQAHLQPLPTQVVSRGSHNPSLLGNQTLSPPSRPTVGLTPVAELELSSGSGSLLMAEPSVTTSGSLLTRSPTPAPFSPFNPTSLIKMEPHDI
How it was run: as §1

[5] = target: T3, ELK4 (Homo sapiens, UniProt P28324-2 1-405)
T3 sequence: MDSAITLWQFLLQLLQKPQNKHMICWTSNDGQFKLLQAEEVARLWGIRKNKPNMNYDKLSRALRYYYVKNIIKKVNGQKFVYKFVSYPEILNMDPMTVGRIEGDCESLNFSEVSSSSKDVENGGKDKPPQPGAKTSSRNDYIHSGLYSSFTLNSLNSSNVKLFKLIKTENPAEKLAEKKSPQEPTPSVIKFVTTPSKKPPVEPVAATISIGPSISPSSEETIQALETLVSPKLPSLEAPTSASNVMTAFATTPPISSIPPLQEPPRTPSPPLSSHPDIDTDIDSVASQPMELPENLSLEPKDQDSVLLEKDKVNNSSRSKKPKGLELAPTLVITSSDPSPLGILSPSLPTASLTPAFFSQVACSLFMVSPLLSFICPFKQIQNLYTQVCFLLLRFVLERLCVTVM
How it was run: as §1

[6] = target: T4, ETV2 (Homo sapiens, UniProt O00321 1-342)
T4 sequence: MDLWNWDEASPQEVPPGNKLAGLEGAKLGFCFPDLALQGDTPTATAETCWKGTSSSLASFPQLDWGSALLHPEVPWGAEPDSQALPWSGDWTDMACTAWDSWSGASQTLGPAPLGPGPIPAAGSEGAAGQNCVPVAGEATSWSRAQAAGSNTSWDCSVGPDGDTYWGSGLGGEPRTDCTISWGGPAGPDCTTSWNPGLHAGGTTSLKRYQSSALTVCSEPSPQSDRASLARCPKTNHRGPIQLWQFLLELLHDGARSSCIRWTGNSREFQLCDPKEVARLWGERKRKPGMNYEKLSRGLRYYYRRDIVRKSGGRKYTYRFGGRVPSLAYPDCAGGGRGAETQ
How it was run: as §1

[7] = target: T5, ELF3 (Homo sapiens, UniProt P78545 1-371)
T5 sequence: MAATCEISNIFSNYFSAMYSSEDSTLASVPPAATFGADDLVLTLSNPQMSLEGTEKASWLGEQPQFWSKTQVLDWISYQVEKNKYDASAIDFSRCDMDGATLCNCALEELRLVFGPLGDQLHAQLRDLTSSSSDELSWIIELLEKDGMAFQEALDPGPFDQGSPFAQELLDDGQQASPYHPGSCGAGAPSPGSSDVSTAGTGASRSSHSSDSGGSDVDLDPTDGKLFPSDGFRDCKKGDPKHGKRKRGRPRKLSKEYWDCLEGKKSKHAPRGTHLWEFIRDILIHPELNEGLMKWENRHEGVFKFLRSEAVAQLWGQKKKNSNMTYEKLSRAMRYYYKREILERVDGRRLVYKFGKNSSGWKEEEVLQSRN
How it was run: as §1

[8] = target: ETV1 (Homo sapiens, UniProt P50549 1-477)
Chain of ETV1 (P50549 whole entry): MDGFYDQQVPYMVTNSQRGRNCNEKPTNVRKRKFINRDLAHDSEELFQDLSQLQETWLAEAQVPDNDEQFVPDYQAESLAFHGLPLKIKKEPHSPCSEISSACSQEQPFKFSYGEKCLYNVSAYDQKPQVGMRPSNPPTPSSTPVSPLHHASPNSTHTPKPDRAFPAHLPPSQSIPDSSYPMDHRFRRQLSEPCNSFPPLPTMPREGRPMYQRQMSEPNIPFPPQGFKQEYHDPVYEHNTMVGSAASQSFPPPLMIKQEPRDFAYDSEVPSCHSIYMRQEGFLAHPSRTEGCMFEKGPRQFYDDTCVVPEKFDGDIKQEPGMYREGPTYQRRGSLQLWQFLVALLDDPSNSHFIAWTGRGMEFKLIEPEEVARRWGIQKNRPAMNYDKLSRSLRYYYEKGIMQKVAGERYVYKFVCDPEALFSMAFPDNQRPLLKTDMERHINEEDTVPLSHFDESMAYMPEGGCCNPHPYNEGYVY
How it was run: as §1

[9] = target: T6, ERF (Homo sapiens, UniProt P50548 1-548)
T6 sequence: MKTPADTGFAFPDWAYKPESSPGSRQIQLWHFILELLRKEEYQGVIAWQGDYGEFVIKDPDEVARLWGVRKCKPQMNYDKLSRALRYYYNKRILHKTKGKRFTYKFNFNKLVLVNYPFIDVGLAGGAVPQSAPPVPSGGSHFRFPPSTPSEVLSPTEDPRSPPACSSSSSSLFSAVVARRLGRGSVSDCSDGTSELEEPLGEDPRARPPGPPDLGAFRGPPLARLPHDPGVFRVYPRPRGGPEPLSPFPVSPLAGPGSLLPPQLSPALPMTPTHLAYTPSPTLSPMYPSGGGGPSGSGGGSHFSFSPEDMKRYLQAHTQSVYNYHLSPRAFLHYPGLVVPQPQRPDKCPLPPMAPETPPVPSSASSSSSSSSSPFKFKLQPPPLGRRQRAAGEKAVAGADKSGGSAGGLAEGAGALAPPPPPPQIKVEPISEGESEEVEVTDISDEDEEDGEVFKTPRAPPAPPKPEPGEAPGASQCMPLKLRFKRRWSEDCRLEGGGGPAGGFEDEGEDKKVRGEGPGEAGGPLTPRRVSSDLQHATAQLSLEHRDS
How it was run: as §1

[10] = target: T7, ETV3L (Homo sapiens, UniProt Q6ZN32 1-361)
T7 sequence: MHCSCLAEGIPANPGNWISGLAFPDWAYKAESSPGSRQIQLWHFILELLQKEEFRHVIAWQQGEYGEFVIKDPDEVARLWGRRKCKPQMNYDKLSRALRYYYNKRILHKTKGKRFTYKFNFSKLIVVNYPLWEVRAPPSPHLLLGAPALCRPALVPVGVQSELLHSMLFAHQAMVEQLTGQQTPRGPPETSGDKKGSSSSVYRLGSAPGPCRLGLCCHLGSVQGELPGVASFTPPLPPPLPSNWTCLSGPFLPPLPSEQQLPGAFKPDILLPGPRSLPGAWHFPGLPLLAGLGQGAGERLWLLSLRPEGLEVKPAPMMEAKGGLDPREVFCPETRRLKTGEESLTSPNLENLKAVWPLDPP
How it was run: as §1

[11] = target: T8, ETS2 (Homo sapiens, UniProt P15036 1-469)
T8 sequence: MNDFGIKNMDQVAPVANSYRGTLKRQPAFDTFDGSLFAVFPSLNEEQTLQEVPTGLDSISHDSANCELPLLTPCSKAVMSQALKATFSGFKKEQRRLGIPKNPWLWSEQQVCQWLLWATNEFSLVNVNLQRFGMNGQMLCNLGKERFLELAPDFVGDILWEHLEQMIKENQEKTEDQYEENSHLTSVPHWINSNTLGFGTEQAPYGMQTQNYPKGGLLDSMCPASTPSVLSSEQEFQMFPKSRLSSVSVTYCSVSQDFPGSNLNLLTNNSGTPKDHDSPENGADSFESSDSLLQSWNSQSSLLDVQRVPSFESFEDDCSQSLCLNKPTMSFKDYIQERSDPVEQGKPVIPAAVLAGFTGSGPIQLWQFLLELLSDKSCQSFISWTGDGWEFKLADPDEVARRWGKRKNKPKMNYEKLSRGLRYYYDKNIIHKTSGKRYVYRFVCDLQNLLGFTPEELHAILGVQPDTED
How it was run: as §1

[12] = target: T9, SPDEF (Homo sapiens, UniProt O95238 1-335)
T9 sequence: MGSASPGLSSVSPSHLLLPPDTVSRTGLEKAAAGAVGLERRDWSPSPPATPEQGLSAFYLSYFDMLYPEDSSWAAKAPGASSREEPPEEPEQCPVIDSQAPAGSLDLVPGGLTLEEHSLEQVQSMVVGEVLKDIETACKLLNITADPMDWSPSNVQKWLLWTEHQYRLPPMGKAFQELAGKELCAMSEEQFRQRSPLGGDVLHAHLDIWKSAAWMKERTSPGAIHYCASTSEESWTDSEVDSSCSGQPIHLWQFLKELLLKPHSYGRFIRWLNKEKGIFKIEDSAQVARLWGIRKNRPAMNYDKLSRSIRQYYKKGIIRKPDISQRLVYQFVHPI
How it was run: as §1

[13] = target: T10, ETV7 (Homo sapiens, UniProt Q9Y603 1-341)
T10 sequence: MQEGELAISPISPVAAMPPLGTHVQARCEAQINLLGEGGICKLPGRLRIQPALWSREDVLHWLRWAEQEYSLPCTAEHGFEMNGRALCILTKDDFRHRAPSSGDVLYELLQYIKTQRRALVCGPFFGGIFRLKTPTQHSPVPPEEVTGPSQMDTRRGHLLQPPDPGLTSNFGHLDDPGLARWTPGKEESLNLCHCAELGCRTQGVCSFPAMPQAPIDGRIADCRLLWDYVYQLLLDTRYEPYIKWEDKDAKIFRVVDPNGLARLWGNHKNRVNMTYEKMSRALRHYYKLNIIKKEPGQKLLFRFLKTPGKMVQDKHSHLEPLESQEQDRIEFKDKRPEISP
How it was run: as §1

[14] = target: T11, ELF5 (Homo sapiens, UniProt Q9UKW6-2 1-255)
T11 sequence: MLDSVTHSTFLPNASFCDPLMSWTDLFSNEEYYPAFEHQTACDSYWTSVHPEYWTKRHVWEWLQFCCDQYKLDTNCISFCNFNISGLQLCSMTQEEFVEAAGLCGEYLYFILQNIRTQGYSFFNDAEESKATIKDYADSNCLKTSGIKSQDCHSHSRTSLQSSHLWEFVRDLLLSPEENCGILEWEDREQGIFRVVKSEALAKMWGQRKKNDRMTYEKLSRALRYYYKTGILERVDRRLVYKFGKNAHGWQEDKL
How it was run: as §1

[15] = target: T12, ETV3 (Homo sapiens, UniProt P41162-2 1-143)
T12 sequence: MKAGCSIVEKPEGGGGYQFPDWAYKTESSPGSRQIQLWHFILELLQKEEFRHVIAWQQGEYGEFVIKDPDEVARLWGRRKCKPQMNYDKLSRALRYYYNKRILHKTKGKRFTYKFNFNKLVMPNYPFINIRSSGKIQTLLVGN
How it was run: as §1

[16] = target: ETV6 (Homo sapiens, UniProt P41212 1-452)
Chain of ETV6 (P41212 whole entry): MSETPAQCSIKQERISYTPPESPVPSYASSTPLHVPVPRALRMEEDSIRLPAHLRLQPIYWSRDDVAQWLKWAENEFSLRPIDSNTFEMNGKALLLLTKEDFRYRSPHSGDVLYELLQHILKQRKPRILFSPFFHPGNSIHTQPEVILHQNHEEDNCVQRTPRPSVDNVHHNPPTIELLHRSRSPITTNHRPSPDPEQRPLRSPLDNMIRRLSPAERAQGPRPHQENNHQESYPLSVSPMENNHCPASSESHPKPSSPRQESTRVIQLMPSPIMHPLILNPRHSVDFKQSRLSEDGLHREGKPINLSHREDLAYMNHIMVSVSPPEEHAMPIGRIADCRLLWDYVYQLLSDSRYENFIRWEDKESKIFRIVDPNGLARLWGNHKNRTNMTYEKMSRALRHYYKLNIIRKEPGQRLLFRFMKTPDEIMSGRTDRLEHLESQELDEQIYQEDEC
How it was run: as §1

In the case of AACCAC, the binding signal [1] is reported as 1.2 fold enrichment (6-mer frequency, TF over GST control), the binding signal [2] is reported as 1.17 fold enrichment (6-mer frequency, TF over GST control) and the binding signal [3] is reported as 1.25 fold enrichment (6-mer frequency, TF over GST control). The binding signal [4] was 1.26 fold enrichment (6-mer frequency, TF over GST control), the binding signal [5] was 1.26 fold enrichment (6-mer frequency, TF over GST control) and the binding signal [6] was 1.05 fold enrichment (6-mer frequency, TF over GST control). For the same sequence, the binding signal [7] was 1.21 fold enrichment (6-mer frequency, TF over GST control), the binding signal [8] was 1.17 fold enrichment (6-mer frequency, TF over GST control) and the binding signal [9] was 1.18 fold enrichment (6-mer frequency, TF over GST control). The binding signal [10] was 1.16 fold enrichment (6-mer frequency, TF over GST control), the binding signal [11] was 1.14 fold enrichment (6-mer frequency, TF over GST control) and the binding signal [12] was 1.08 fold enrichment (6-mer frequency, TF over GST control). For the same sequence, the binding signal [13] was 1.03 fold enrichment (6-mer frequency, TF over GST control), the binding signal [14] was 1.13 fold enrichment (6-mer frequency, TF over GST control) and the binding signal [15] was 1.17 fold enrichment (6-mer frequency, TF over GST control). The binding signal [16] was 1.19 fold enrichment (6-mer frequency, TF over GST control).

For CCGCCC, the binding signal [1] was 1.38 fold enrichment (6-mer frequency, TF over GST control), the binding signal [2] was 1.34 fold enrichment (6-mer frequency, TF over GST control) and the binding signal [3] was 1.33 fold enrichment (6-mer frequency, TF over GST control). For the same sequence, the binding signal [4] was 1.4 fold enrichment (6-mer frequency, TF over GST control), the binding signal [5] was 1.08 fold enrichment (6-mer frequency, TF over GST control) and the binding signal [6] was 1.2 fold enrichment (6-mer frequency, TF over GST control). The binding signal [7] was 1.28 fold enrichment (6-mer frequency, TF over GST control), the binding signal [8] was 1.26 fold enrichment (6-mer frequency, TF over GST control) and the binding signal [9] was 1.21 fold enrichment (6-mer frequency, TF over GST control). For the same sequence, the binding signal [10] was 1.36 fold enrichment (6-mer frequency, TF over GST control), the binding signal [11] was 1.29 fold enrichment (6-mer frequency, TF over GST control) and the binding signal [12] was 1.27 fold enrichment (6-mer frequency, TF over GST control). For the same sequence, the binding signal [13] was 1.19 fold enrichment (6-mer frequency, TF over GST control), the binding signal [14] was 1.38 fold enrichment (6-mer frequency, TF over GST control) and the binding signal [15] was 1.36 fold enrichment (6-mer frequency, TF over GST control). For the same sequence, the binding signal [16] was 1.39 fold enrichment (6-mer frequency, TF over GST control).
